Five compounds from PubChem BioAssay can be followed below.

The source made the active and inactive calls. Unless noted, the rule behind the calls is not given here.

Experiment [1] relates to Wnt5a (protein binding on small-molecule microarray). Description: Wnt5a binders on small-molecule microarray, primary screen, biophysical, 635/667 nm fluorescence (AID 1142).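 Note: fluorescence read at 667 nm with signal to noise per printed feature.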 The settings on record: 635 nm fluorescence, higher = more signal.
Experiment [2] is described as follows: cell viability in Huh7 cells, primary screen, cytotoxicity control for HCV replication inhibitor project, CellTiter-Glo luminescence, basal, 48 h (AID 1143).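 Note: Huh7 hepatoma cells carrying a hepatitis C replication reporter with no stimulus; test concentration not given here.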 The settings on record: Huh7 HCV replicon, higher = more signal, called active from +8 up or from −8 down.
A short description of experiment [3]: P. aeruginosa biofilm formation inhibitors, primary screen, PAO1 strain, BacTiter-Glo luminescence, LB-PBS (AID 1144). The conditions noted are these: 12 h, higher = more signal.
The nature of experiment [4]: CREB reporter modulators without forskolin, primary screen, cell-based, PC12, CRE-LacZ reporter, unstimulated (AID 1145). The conditions noted are these: no forskolin, luminescence, 4.5 h, higher = more signal, called active from +8 up or from −8 down.
A short description of experiment [5]: CREB reporter modulators under forskolin, primary screen, cell-based, PC12, CRE-LacZ reporter, forskolin-stimulated (AID 1146).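 Note: PC12 cells with 6xCRE LacZ reporter stimulated by forskolin 10 µM; beta-galactosidase reporter signal reflecting CREB driven transcription.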 The settings on record: luminescence, 4.5 h, higher = more signal, called active from +8 up or from −8 down.
The target in experiment [6] is Streptavidin (Streptomyces avidinii) (UniProt P22629). The experiment is described as follows: streptavidin binders on small-molecule microarray, primary screen, artefact control for SMM compound annotation, biophysical, 635/667 nm fluorescence (AID 1147).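 Note: signal reflects streptavidin binding to arrayed compounds as a control protein.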 The conditions noted are these: streptavidin binding, higher = more signal.
A short description of experiment [7]: small-molecule binders of probe aInhba, primary screen, biochemical, small-molecule microarray, 635/667 nm fluorescence (AID 1148).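 Note: score merges 667nm spot fluorescence with signal-to-noise for antibody binding to printed compounds.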 The settings on record: higher = more signal.
Experiment [8] concerns the target Torsin-1A (Homo sapiens) (UniProt O14656). The experiment is described as follows: torsin A binders from cell lysate, primary screen, small-molecule microarray, wild-type, 635/667 nm (AID 1149). The settings on record: COS7 hTOR1A-WT lysate, 635 nm fluorescence, higher = more signal.
For experiment [9] the target is unchanged. The experiment is described as follows: small-molecule binders of mutant TOR1A in lysate, primary screen, cell lysate, small-molecule microarray, COS7 lysate, 635/667 nm fluorescence (AID 1150).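 Note: score pools 667 nm emission and signal to noise measuring lysate protein binding.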 The settings on record: COS7 hTOR1A mutant lysate, 635 nm fluorescence, higher = more signal.
The test system of experiment [10] is Sonic hedgehog protein (Shh). The experiment is described as follows: small-molecule binders of Shh protein, primary screen, biochemical, small-molecule microarray, 635/667 nm fluorescence (AID 1151).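 Note: Shh protein binding to compounds spotted on small-molecule microarray slides; score combines spot fluorescence intensity with signal-to-noise across triplicate slides.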 The conditions noted are these: small-molecule microarray binding, 635 nm fluorescence; higher = more signal.
Experiment [11] is described as follows: E. coli DRC41 culture turbidity changes, primary screen, E. coli filamentation inducer project, strain DRC41, OD650, 48 h (AID 1152).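 Note: E. coli MC1000 strain DRC41 lacking acrAB efflux pump and sulA.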 The conditions noted are these: E. coli DRC41 (acrAB sulA), higher = more signal, called active from +8 up or from −8 down.
The nature of experiment [12]: small-molecule binders of probe aLefty1, primary screen, biochemical, small-molecule microarray, 635/667 nm fluorescence (AID 1153).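 Note: score merges spot fluorescence with signal-to-noise ratio from the scanned slide images.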 The settings on record: higher = more signal.
Experiment [13] in a line: PSAC antagonists in infected red cells, primary screen, cell-based, P. falciparum Indochina, OD700, 1 h (AID 1154). The settings on record: P. falciparum Indochina infected RBC osmotic lysis, higher = more signal, called active from +8 up or from −8 down.
Experiment [14] in a line: PSAC antagonists in infected red cells, primary screen, cell-based, P. falciparum Indochina, OD700, 2 h (AID 1155).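 Note: lysis reports solute entry through the parasite surface anion channel PSAC; channel blockers reduce lysis of infected cells.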 The conditions noted are these: P. falciparum Indochina infected erythrocytes, osmotic lysis OD700; higher = more signal, called active from +8 up or from −8 down.
Experiment [15] can be described thus: osmotic lysis modulators in infected erythrocytes, primary screen, PSAC antagonist project, cell-based, P. falciparum Indochina, OD700, 3 h (AID 1156). The conditions noted are these: higher = more signal, called active from +8 up or from −8 down.
Experiment [16] in a line: PSAC antagonists in infected red cells, primary screen, cell-based, P. falciparum Indochina, OD700, 18 h (AID 1157). The conditions noted are these: P. falciparum Indochina infected erythrocytes, osmotic lysis OD700, 18 h; higher = more signal, called active from +8 up or from −8 down.
Experiment [17] in a line: modulators of S6 phosphorylation in cells, primary screen, cell-based, A549, cytoblot, luminescence, serum-stimulated (AID 1158).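 Note: serum-stimulated A549 lung adenocarcinoma cells; signal is phosphorylated S6 detected by cytoblot immunostaining with HRP secondary.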 The settings on record: A549 phospho-S6 cytoblot, 5 h, higher = more signal.
The target of experiment [18] is NADPH oxidase 2 (Homo sapiens) (UniProt P04839). Description: NOX2-dependent H2O2 signal modulators, primary screen, NOX inhibitor project, cell-based, HEK293-NOX2, PMA-stimulated, Amplex Red fluorescence (AID 1159). Note: test concentration not given here. The conditions noted are these: 45 min, higher = more signal, called active from +8 up or from −8 down.
The target of experiment [19] is NADPH oxidase 4 (Homo sapiens) (UniProt Q9NPH5). Description: NOX4-dependent H2O2 signal modulators, primary screen, NOX inhibitor project, cell-based, HEK293-NOX4, tetracycline-induced, Amplex Red fluorescence (AID 1160). The settings on record: 45 min, higher = more signal, called active from +8 up or from −8 down.
In experiment [20] the target is NADPH oxidase 5 (Homo sapiens) (UniProt Q96PH1). The experiment is described as follows: NOX5-dependent H2O2 signal modulators, primary screen, NOX inhibitor project, cell-based, HEK293-NOX5, Amplex Red fluorescence (AID 1161). The conditions noted are these: HEK293-NOX5, ionomycin, 45 min, higher = more signal.
Sequence of NADPH oxidase 5 (Homo sapiens) (Q96PH1 whole entry, looked up): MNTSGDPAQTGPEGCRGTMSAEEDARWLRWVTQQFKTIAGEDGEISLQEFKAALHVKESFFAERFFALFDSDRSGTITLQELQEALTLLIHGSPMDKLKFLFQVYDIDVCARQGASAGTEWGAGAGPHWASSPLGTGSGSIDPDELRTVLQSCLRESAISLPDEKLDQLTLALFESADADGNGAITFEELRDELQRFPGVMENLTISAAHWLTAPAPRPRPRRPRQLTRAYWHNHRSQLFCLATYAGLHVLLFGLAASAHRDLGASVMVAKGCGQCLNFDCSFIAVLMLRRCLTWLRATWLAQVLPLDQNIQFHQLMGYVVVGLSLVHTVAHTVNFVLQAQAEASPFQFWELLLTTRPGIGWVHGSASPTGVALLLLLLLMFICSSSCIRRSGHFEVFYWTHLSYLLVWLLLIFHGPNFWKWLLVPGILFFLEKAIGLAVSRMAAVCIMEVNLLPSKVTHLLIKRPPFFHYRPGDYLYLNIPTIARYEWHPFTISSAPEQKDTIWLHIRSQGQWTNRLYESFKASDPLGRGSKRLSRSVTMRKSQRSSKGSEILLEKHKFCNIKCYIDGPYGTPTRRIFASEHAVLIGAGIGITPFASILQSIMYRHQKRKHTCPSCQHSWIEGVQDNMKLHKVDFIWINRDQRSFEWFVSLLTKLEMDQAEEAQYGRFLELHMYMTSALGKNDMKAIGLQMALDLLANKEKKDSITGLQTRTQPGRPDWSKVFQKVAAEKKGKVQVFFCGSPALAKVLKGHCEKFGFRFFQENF

Sequence of NADPH oxidase 2 (Homo sapiens) (P04839 whole entry, looked up): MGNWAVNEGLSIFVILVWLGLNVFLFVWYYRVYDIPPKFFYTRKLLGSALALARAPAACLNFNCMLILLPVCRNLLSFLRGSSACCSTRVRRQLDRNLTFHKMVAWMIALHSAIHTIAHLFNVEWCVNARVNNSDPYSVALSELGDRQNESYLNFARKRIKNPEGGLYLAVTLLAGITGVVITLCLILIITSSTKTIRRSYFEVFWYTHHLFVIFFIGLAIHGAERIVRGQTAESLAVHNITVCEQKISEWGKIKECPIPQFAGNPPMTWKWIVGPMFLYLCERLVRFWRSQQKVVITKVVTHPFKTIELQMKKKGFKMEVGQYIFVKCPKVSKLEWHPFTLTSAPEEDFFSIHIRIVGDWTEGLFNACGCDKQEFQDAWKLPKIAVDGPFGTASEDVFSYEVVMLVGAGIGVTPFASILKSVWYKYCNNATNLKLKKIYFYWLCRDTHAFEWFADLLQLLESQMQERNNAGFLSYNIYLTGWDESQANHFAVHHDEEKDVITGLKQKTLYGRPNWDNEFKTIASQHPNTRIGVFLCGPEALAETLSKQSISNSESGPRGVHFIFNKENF
Sequence of Torsin-1A (Homo sapiens) (O14656 whole entry, looked up): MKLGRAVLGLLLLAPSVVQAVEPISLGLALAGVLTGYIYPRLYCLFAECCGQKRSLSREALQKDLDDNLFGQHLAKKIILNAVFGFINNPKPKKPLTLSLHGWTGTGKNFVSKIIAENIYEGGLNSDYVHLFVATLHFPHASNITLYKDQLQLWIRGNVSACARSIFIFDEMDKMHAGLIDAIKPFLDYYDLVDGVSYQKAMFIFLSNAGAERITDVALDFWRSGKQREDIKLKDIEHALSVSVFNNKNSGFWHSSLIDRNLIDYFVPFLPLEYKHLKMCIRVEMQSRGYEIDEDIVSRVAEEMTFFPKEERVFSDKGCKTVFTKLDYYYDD
Sequence of NADPH oxidase 4 (Homo sapiens) (Q9NPH5 whole entry, looked up): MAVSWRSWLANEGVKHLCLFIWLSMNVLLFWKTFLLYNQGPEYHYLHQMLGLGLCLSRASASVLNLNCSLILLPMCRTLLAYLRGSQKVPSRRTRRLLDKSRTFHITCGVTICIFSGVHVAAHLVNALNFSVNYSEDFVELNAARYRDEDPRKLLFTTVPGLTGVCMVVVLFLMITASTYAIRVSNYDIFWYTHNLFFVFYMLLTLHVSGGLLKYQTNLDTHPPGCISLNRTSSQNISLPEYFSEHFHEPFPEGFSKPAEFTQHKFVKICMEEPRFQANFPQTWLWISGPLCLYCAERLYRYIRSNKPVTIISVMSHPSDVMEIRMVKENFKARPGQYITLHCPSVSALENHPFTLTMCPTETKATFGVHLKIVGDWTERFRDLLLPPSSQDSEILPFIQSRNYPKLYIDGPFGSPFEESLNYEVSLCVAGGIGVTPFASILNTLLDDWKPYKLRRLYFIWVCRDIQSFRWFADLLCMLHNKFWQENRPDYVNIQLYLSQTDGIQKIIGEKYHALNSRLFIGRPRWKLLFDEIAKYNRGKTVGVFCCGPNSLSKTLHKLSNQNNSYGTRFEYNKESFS
Sequence of Streptavidin (Streptomyces avidinii) (P22629 whole entry, looked up): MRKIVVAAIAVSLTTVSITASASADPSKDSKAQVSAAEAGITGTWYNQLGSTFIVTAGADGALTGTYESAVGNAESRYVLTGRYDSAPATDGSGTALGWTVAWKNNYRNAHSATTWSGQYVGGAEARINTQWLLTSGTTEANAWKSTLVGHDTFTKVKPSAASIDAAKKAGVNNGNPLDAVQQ

With `C/C=C\[C@@H](NCc1ccccc1Br)[C@@H](O)Cc1ccccc1`, the composite z-score is -0.771 in experiment [1]; -0.838 in experiment [6]; -0.153 in experiment [7]; 0.0908 in experiment [8]; -0.27 in experiment [9]; -1.3 in experiment [10]. This compound displayed a composite z-score in experiment [12] of 0.0927. In addition, the z-score in [2] was -5.43 (inactive); in experiment [3], 0.541 (inactive); in [4] it was 0.857 (inactive); in [5], 0.567 (inactive); in experiment [11], -1.43 (inactive); in experiment [13], -0.222 (inactive). For the same compound, the z-score in experiment [14] was -1.35 (inactive); in [15] it was 0.0141 (inactive); in experiment [16], -2.52 (inactive); in experiment [17] it was 0.365; in experiment [18], -0.239 (inactive); in experiment [19] it was -1.49 (inactive). For the same compound, the z-score in experiment [20] is -2.69.

Turning to `COC(=O)C1=C(C)N(Cc2ccccc2)[C@]23O[C@](C(=O)OC)(C(=O)N2[C@@H]1c1ccccc1)[C@H]1CCOC(=O)[C@H]13`, the composite z-score in experiment [1] was 0.313; in experiment [6], 0.0391; in experiment [7], -0.0118; in experiment [8] it was 0.252; in experiment [9], 0.22; in experiment [10], 1.05. In experiment [12], this compound returned a composite z-score of -0.0984. Also, the z-score in experiment [2] is -0.147 (inactive); in [3] it was -1.02 (inactive); in [4], 0.286 (inactive); in experiment [5], -0.213 (inactive); in experiment [11], -0.238 (inactive); in experiment [13], 0.951 (inactive). Further, the z-score is -0.0468 (inactive) in experiment [14]; 1.3 (inactive) in experiment [15]; 0.443 (inactive) in experiment [16]; -0.537 in experiment [17]; 0.902 (inactive) in [18]; 0.805 (inactive) in experiment [19]. This compound also showed a z-score in [20] of 1.06.

For the compound `CC(C)(C)OC(=O)CC[C@]1(C(=O)NCc2ccccc2)N=C(c2ccc(OCCCO)cc2)O[C@H]1c1ccccc1`, the composite z-score in experiment [1] is 1.01; in experiment [6], 1.58; in experiment [7], 0.347; in experiment [8] it was 0.712; in experiment [9], 1.11; in experiment [10] it was -0.349. The compound further gave a composite z-score in experiment [12] of 1.18. Further, the z-score was -3.16 (inactive) in [2]; -1.77 (inactive) in experiment [3]; 0.699 (inactive) in [4]; -1.23 (inactive) in experiment [5]; 0.185 (inactive) in [11]; 14.6 (active) in [13]. The z-score is 1.79 (inactive) in experiment [14]; 1.14 (inactive) in [15]; 0.887 (inactive) in experiment [16]; -0.009 in [17]; -2.22 (inactive) in experiment [18]; -0.583 (inactive) in experiment [19]. The z-score in experiment [20] was -1.81.

For `CCCCc1nc2c(c3c1C[C@H](C)OC3)CN(CCC(C)C)CC2`, the composite z-score was 0.122 in [1]; 0.0392 in [6]; -0.0074 in experiment [7]; 0.888 in [8]; 0.622 in [9]; 0.992 in experiment [10]. In experiment [12], the composite z-score was -0.106. For the same compound, the z-score in experiment [2] is -0.262 (inactive); in [3], -0.578 (inactive); in experiment [4] it was 7.7 (inactive); in experiment [5], -1.14 (inactive); in experiment [11], -0.192 (inactive); in [13] it was 1.35 (inactive). The z-score was 0.977 (inactive) in [14]; 0.816 (inactive) in experiment [15]; 0.589 (inactive) in experiment [16]; 0.171 in experiment [17]; 0.35 (inactive) in [18]; 0.315 (inactive) in experiment [19]. This compound had a z-score in [20] of 0.776.

Take `CC1CC/C=C\[C@H]2OC34C=CCN(C(C)C)C(=O)[C@H]3N(CCCO)C(=O)[C@@H]4C2C(=O)O1` (stereo not given in full): the composite z-score in experiment [1] is -0.439; in experiment [6], -1.47; in experiment [7], 0.095; in [8] it was 1.72; in experiment [9], -1.29; in [10] it was 0.533. The composite z-score in experiment [12] is -0.0536. Moreover, the z-score in experiment [2] was -1.03 (inactive); in experiment [3], 1.15 (inactive); in [4], 0.601 (inactive); in [5], 0.371 (inactive); in experiment [11] it was 0.658 (inactive); in [13] it was 0.0261 (inactive). Further, the z-score in experiment [14] was -0.0331 (inactive); in experiment [15], -0.0769 (inactive); in experiment [16] it was -0.207 (inactive); in experiment [17], -0.251; in experiment [18], 1.57 (inactive); in [19], 0.213 (inactive). The z-score in [20] worked out at 2.02.
